Compound activity from PubChem BioAssay.
In the library only some 10% were active in any assay of this set; here they are far more common.
HEK293 tox: kills HEK 293 cells; HEK 293 viability, ATP luminescence (CellTiter-Glo), 48-72 h; Potency, µM (top dose mostly 115 µM), most hits filed as inhibitors; hit rate 6.6% among 94,000; also: nearly all actives have a fitted effect of over 60% in size
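Cells seeded first (HEK 293, 250 cells/well), then compound added by pintool. Incubation ran 48 or 72 hr at 37 degree Celsius. CellTiter-Glo was added and luminescence imaged after 10 min at room temperature.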
3T3 cytotox: cytotoxic compounds in NIH 3T3 cells; NIH 3T3 viability, CellTiter-Glo ATP luminescence, 48-72 h; Potency, µM (series often up to 96.7 µM), usual class: inhibitors; hit rate 4.3% among 94,000; AID 1345082; also: nearly all actives have a fitted effect of over 55% in size
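Cytotoxicity is measured as loss of cellular ATP: NIH 3T3 cells (400/well) are exposed to compound for 48 or 72 hr at 37 °C, then CellTiter-Glo luminescence is imaged after 10 min at room temperature.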
NPR1 antag: human Npr1 receptor antagonism. P16066. HEK293 hNpr1 GloSensor cGMP, ANP-stimulated luminescence. Potency, µM (series often up to 46.3 µM), actives largely listed as inhibitors. hit rate 1.6% among 76,000; calls by dose curve; also: nearly all actives have a fitted effect of over 60% in size
Target sequence (P16066 whole entry, looked up): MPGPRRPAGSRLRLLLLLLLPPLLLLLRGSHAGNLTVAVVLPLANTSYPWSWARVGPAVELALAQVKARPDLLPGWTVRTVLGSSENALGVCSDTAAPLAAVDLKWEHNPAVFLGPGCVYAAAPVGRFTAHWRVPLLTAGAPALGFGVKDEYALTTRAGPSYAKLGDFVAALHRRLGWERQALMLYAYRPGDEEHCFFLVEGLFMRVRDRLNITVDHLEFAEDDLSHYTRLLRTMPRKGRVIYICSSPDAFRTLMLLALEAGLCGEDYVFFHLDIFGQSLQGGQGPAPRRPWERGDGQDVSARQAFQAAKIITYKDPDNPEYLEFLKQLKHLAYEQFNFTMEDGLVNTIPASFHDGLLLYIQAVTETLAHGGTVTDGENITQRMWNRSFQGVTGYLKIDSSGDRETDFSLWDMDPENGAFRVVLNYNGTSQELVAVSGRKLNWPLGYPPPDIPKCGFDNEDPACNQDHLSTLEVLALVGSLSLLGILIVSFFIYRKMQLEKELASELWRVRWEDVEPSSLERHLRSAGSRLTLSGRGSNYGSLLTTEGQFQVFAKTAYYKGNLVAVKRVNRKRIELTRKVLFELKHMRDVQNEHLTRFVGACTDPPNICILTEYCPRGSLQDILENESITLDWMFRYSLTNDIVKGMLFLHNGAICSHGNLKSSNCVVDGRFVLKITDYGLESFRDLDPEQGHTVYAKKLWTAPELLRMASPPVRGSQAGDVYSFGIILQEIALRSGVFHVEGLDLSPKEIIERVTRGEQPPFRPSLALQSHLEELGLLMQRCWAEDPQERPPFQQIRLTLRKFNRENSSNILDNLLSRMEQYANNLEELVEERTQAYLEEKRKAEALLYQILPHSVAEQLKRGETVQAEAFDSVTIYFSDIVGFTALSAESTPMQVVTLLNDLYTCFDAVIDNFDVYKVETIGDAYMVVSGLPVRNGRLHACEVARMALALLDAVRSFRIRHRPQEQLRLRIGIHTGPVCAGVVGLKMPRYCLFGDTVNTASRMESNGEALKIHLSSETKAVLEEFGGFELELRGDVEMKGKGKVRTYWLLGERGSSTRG
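Compound pre-incubated 30 min at room temperature on GloSensor-loaded HEK293 cells stably carrying hNpr1 and the pGS-40F cGMP biosensor. Stimulation uses hNppA at 0.1 nM final; luminescence is taken at baseline and 20 min post-agonist.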
GPT2 inh: inhibitors of human GPT2 alanine aminotransferase. Recombinant GPT2, coupled pyruvate oxidase/HRP Amplex Red fluorescence. Q8TD30. AID 1671188. Potency, µM (top dose mostly 57.7 µM), usual class: inhibitors. hit rate 0.25% among 100,000; also: nearly all actives have a fitted effect of over 60% in size
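Fluorescence read-out: pyruvate from GPT2 turnover coupled to pyruvate oxidase, HRP and Amplex Red (0.2mM ThPP, 0.2U/mL PO and HRP, 50uM Amplex final). Substrates 250uM a-KG, 2mM L-alanine; enzyme 10ng/uL; 30 min RT.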
Luciferase inh: blocks purified firefly luciferase enzyme activity; purified P. pyralis luciferase, luminescence, biochemical; AID 1347043; Potency, µM (titrated, usually from 115 µM), actives largely listed as inhibitors; P08659; hit rate 2.5% among 76,000; also: nearly all actives have a fitted effect of over 65% in size
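Luminescence read by CCD imaging after purified firefly luciferase (10nM final) was added to substrate buffer holding 10uM D-luciferin and 10uM ATP, pH 7.5, pre-dosed with compound.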
Each line names hits and unclear results; the compound was inactive in the other large screens. Unless noted, calls follow the shape of the dose curve; as a rule, active = well fitted curve in the direction sought with a large enough effect; inconclusive = small, poorly fitted or top-dose-only effect, or another doubt; inactive = no such curve, though single readings can be large; an effect the other way counts as inactive or inconclusive.

CN1CCN(C(=O)c2cn3cc(-c4ccc(C(F)(F)F)cc4)sc3n2)CC1	3T3 cytotox inconclusive (no result: NPR1 antag, Luciferase inh)
Cc1ccc(-c2noc([C@@H]3C[C@@H](O)CN3Cc3nc4ccccc4n3C)n2)cc1F	none
O=C(C1CCCC1)N1CC2(CCN(Cc3c[nH]c4ccccc34)CC2)Cc2ccccc21	HEK293 tox 20µM, 3T3 cytotox 13µM (no result: NPR1 antag, Luciferase inh)
Cc1ccc(NC(=O)N[C@H]2C[C@@](O)(C(=O)N[C@H](Cc3ccccc3)C(N)=O)C[C@@H](O)[C@@H]2O)cc1	none
COc1ncccc1CN1CCCC12Cc1ccccc1CNC2=O (centres undefined)	HEK293 tox inconclusive (no result: NPR1 antag, Luciferase inh)
Cc1noc(C)c1-c1cc2cc(C(C)C)oc2c(-c2c(C)noc2C)n1	HEK293 tox inconclusive, 3T3 cytotox inconclusive
Cc1ccc(-c2noc([C@@H]3Cc4nc[nH]c4CN3C(=O)c3ccccc3)n2)cc1	Luciferase inh 40µM
Clc1ccc(C2Cn3nnc(-c4noc(C5CCCC5)n4)c3CO2)cc1 (centres undefined)	HEK293 tox inconclusive
COc1ccc(OC)c(-c2cnc3[nH]cc(CC(N)=O)c3c2)c1	3T3 cytotox inconclusive, NPR1 antag inconclusive
COCCNC(=O)C[C@@H]1O[C@H](CNCc2cccc(Cl)c2)[C@@H](O)[C@H]1O	none
COc1ccc(-c2cc(C(=O)N3CCN(Cc4ccccc4)CC3)c3cnn(C)c3n2)cc1	HEK293 tox 35.5µM, 3T3 cytotox inconclusive (no result: NPR1 antag, GPT2 inh, Luciferase inh)
CCC(=O)N1CCCN(Cc2ccc3c(c2)OCO3)c2ccccc21	HEK293 tox 45µM, 3T3 cytotox inconclusive
CN(C)CC(=O)Nc1ccc(C(=O)N2CCCC3(CCNC3)C2)cc1 (centres undefined)	none
CCn1ccnc1CN(C)Cc1cn(Cc2ccccc2)nc1-c1cc2ccccc2o1	HEK293 tox 45µM, 3T3 cytotox 40µM
COc1ccc(Nc2ccc3c(n2)CN(Cc2ccccc2)C(=O)CO3)cn1	HEK293 tox 79.4µM, 3T3 cytotox inconclusive
Cc1ccc(C2(O)CCN(C(=O)c3cccc(-c4ncc[nH]4)c3)CC2)nc1	none
O=C(NCc1ccccn1)C1CCN(C(=O)c2ncn3c2COC(c2ccc(Cl)cc2)C3)CC1 (centres undefined)	Luciferase inh 32µM
CC(C)Oc1cccc(-c2nc(C(=O)NCc3ccccc3)cs2)c1	HEK293 tox 32µM, 3T3 cytotox inconclusive, NPR1 antag inconclusive
Cc1ccc(-c2cn3c(n2)N(C(=O)c2nc4ncccn4n2)CCC3)cc1	HEK293 tox 40µM
CC1=C[C@@H](CNC(C)C)[C@H](C(C)C)C[C@H]1Cc1nnc(-c2ccc([N+](=O)[O-])cc2)o1	HEK293 tox 79.4µM, 3T3 cytotox 89.1µM
COc1ccc(Nc2ccnc(N3CCC(N[S+](=O)([O-])c4c(C)noc4C)CC3)n2)cc1	HEK293 tox 44.7µM, 3T3 cytotox 39.8µM (no result: NPR1 antag, Luciferase inh)
O=C(NCCC1CCN(C(=O)Nc2ccc(F)cc2F)CC1)c1ccco1	none
CCOCCOc1ccccc1C(=O)N1CC[C@@](O)(COC)C(C)(C)C1	none
COc1cccc(-c2cc3c(=O)n(CCNC(=O)c4c(F)cccc4F)ccn3n2)c1	Luciferase inh 7.9µM
O=C(Cc1cccc(Cl)c1)NC1CCCN(c2ccc3nnc(-c4ccccc4)n3n2)C1 (centres undefined)	HEK293 tox 35µM, 3T3 cytotox 35µM (no result: NPR1 antag, GPT2 inh, Luciferase inh)
Cc1cc(=O)n(CC(=O)Nc2ccc(Br)cc2)c(N2CCC(C)CC2)n1	HEK293 tox 39.8µM, 3T3 cytotox inconclusive, NPR1 antag inconclusive
CCN(CC)CC(=O)N1CCC(C(=O)Nc2ccc(-c3nc4ccccc4o3)cc2)CC1	HEK293 tox 22µM, 3T3 cytotox 22µM
Cc1ccc(CNC(=O)CC2=C3CCCCC3N(Cc3ccc(F)cc3)C2=O)cc1 (centres undefined)	3T3 cytotox inconclusive
CN(C)c1cccc(C(=O)N2CCN(C(=O)c3nnn4c3COC(c3ccccc3)C4)CC2)c1 (centres undefined)	HEK293 tox inconclusive, 3T3 cytotox inconclusive, Luciferase inh inconclusive
CCOc1nccn2c(-c3ccc(CNc4ccc(OC)nc4)cc3)cnc12	HEK293 tox inconclusive, 3T3 cytotox inconclusive, GPT2 inh inconclusive, Luciferase inh 22µM
O=C(Nc1cccc(Cl)c1)c1cc2n(n1)CC(c1ccc3c(c1)OCO3)OC2 (centres undefined)	HEK293 tox inconclusive, 3T3 cytotox inconclusive
COc1cc(OC)cc(C(=O)N2CCC(c3n[nH]c(=O)n3Cc3ccc(F)cc3)CC2)c1	3T3 cytotox 17.8µM
CCOc1ccc(C2NC(=O)N(CC(=O)NC3CCCC3)C3=C2C(=O)OC3)cc1 (centres undefined)	none
O=C(O)CCC(=O)N[C@H]1CO[C@H]2[C@@H]1OC[C@@H]2Nc1nccc(-c2ccco2)n1	none
COc1ccc(NC(=O)C2CCN(C(=O)c3ncn4c3COC(c3ccc(OC)cc3)C4)CC2)cc1 (centres undefined)	none
Cc1ccccc1OCc1nc(C2CN(C(=O)Cc3cccc(F)c3)C2)no1	HEK293 tox 45µM, 3T3 cytotox 40µM
COc1cccc(CCC(=O)N2CCc3nn(CC4CC4)c(=O)n3CC2)c1	none
O=C(O)CCC(=O)N1Cc2[nH]cnc2C[C@H]1c1nc(-c2ccc(Cl)cc2)no1	Luciferase inh 71µM
CCOC(=O)C1(Cc2ccccc2C)CCCN(C(=O)c2csc(C)n2)C1 (centres undefined)	Luciferase inh 40µM
CC(C)NC(=O)NCc1nnc2n1C(C(=O)NCc1cccnc1)CC2 (centres undefined)	none (no result: NPR1 antag, Luciferase inh)
COc1cc(CN2C[C@@H](CO)[C@H](NC(=O)c3cccnc3)C2)ccc1F	none
Cc1ccc(C2Cn3nnc(C(=O)N4CCC(C(=O)Nc5ccc(Cl)c(C)c5)CC4)c3CO2)cc1 (centres undefined)	Luciferase inh 35µM
COc1ccc(CN2CCOc3nc(-c4cccc(NC(C)=O)c4)ncc3C2=O)cc1	HEK293 tox 100µM, 3T3 cytotox inconclusive
Cc1cccc(NC(=O)N2CCCC(c3nn(C)c(=O)n3C3CCCC3)C2)c1 (centres undefined)	none
Cn1cc(CN2CCn3c(nnc3[C@@H]3C[C@@H](O)CN3Cc3cccnc3)C2)c2ccccc21	HEK293 tox inconclusive, 3T3 cytotox inconclusive
O=C(c1ccc(F)cc1)N1CCC[C@H]1c1nc(-c2ccccc2)no1	HEK293 tox inconclusive
CC(Cc1ccncc1)Nc1nccc(-c2cnn(-c3ccccc3)c2)n1 (centres undefined)	HEK293 tox 39.8µM, 3T3 cytotox inconclusive, Luciferase inh inconclusive
CCCC(=O)N1CCC(Oc2cnc3c(ccn3-c3cncnc3)c2)CC1	HEK293 tox inconclusive, 3T3 cytotox 10µM
Cc1nn(-c2ccccc2)c2c1C(C1CC1)N(C1CCN(Cc3cccc(F)c3)CC1)C2=O (centres undefined)	HEK293 tox inconclusive (no result: NPR1 antag, GPT2 inh, Luciferase inh)
CNC(=O)CNC(=O)c1cccc(-c2ccc(C(F)(F)F)cc2)c1	HEK293 tox inconclusive, 3T3 cytotox inconclusive (no result: NPR1 antag, Luciferase inh)
